According to PubChem BioAssay (NCI):
About 83,000 compounds went through this panel and 20% of them were active in at least one assay; those are over-represented in the sample as a whole.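 Testing used 96-well plates and a 48-hour single-concentration exposure. Example: -40 means 40% of the starting cells died.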 The source made the active and inactive calls. Rule for the calls: active = growth percent below 10; inactive = the rest.

Key:
Test in all cases: NCI-60 one-dose screen, 48 h (100 = growth as untreated, 0 = no growth, -100 = all killed)
Conditions in all cases: 10 µM unless noted
DU-145 prostate = test system: DU-145 prostate
K-562 leukemia = test system: K-562 leukemia
MALME-3M melanoma = test system: MALME-3M melanoma
MDA-MB-231 breast = test system: MDA-MB-231 breast
RXF 393 renal = test system: RXF 393 renal
SF-268 CNS = test system: SF-268 CNS
SF-295 CNS = test system: SF-295 CNS
SF-539 CNS = test system: SF-539 CNS
UACC-257 melanoma = test system: UACC-257 melanoma
M14 melanoma = test system: M14 melanoma

Measured: growth

CC(C)c1sc(NC(=O)c2cc(NC(=O)c3cc(NC(=O)c4nccn4C)cn3C)cn2C)nc1C(=O)NCCCN(C)C
inactive: DU-145 prostate 91.7% | K-562 leukemia 30.8% | MALME-3M melanoma 65% | MDA-MB-231 breast 85.5% | RXF 393 renal 76.6% | SF-268 CNS 57.9% | SF-295 CNS 100% | SF-539 CNS 76.9% | UACC-257 melanoma 82.3% | M14 melanoma 94.3%

O=C1/C(=C/C2=Cc3ccccc3OC2)SC(=S)N1c1ccccc1F
inactive: DU-145 prostate 108% | K-562 leukemia 92.4% | MALME-3M melanoma 96.2% | MDA-MB-231 breast 97.2% | RXF 393 renal 109% | SF-268 CNS 122% | SF-295 CNS 96.9% | SF-539 CNS 97.6% | UACC-257 melanoma 107% | M14 melanoma 93.3%

COc1ccc2c(c1)c(-c1cc(N)n3nc(-c4cn(C)c5ccccc45)cc3n1)cn2C
active: DU-145 prostate -58% | K-562 leukemia 2.2% | MALME-3M melanoma -76.5% | MDA-MB-231 breast -53.8% | RXF 393 renal -82.2% | SF-268 CNS -56.5% | SF-295 CNS -73.3% | SF-539 CNS -87.6% | UACC-257 melanoma -67.8% | M14 melanoma -83%

Cn1cc(-c2cc(N)n3nc(-c4cn(C)c5ccccc45)cc3n2)c2cc(Br)ccc21
inactive: DU-145 prostate 27.7%
active: K-562 leukemia 0.853% | MALME-3M melanoma -72.9% | MDA-MB-231 breast -41.2% | RXF 393 renal -70.1% | SF-268 CNS -47.3% | SF-295 CNS -53.4% | SF-539 CNS -72.3% | UACC-257 melanoma -71% | M14 melanoma -74.4%

O=c1[nH]c2ccc(Cl)cc2cc1CSc1nccc(-c2ccc(Cl)cc2)n1
active: SF-539 CNS 3.24%
inactive: DU-145 prostate 78.9% | K-562 leukemia 64.7% | MALME-3M melanoma 51% | MDA-MB-231 breast 45.7% | RXF 393 renal 35.3% | SF-268 CNS 54.3% | SF-295 CNS 16.8% | UACC-257 melanoma 60.9% | M14 melanoma 71.1%

COc1cc2oc(-c3cccc(NC(=O)[C@H](Cc4ccccc4)NC(=O)OC(C)(C)C)c3)cc(=O)c2c(OC)c1OC
inactive: DU-145 prostate 35.7% | K-562 leukemia 23% | MALME-3M melanoma 35% | MDA-MB-231 breast 42.7% | RXF 393 renal 31% | SF-268 CNS 62% | SF-295 CNS 36.8% | SF-539 CNS 43.1% | UACC-257 melanoma 75.5% | M14 melanoma 51.7%

CC(C)CSc1nc(NCCc2c[nH]c3ccccc23)c(C#N)c(-c2ccc(Cl)cc2)n1
inactive: DU-145 prostate 67.1% | K-562 leukemia 13.6% | MALME-3M melanoma 81.9% | MDA-MB-231 breast 48.2% | RXF 393 renal 31% | SF-268 CNS 55% | SF-295 CNS 66.4% | SF-539 CNS 60.9% | UACC-257 melanoma 85.8% | M14 melanoma 67.6%

CCOC(=O)/C=C/c1cccc2c1C(=O)NC(C)(c1cc3cc(Br)ccc3oc1=O)N2 (stereo not given)
inactive: DU-145 prostate 49.6% | K-562 leukemia 24.1% | MALME-3M melanoma 71% | MDA-MB-231 breast 56% | RXF 393 renal 35.6% | SF-268 CNS 49.8% | SF-295 CNS 36.7% | SF-539 CNS 73.9% | UACC-257 melanoma 64.6% | M14 melanoma 42.4%

CC1(C)CC[C@]2(C(=O)O)CC[C@]3(C)C(=CCC4[C@@]5(C)C[C@@H](O)[C@@H]6OC(c7ccco7)OC[C@@]6(C)C5CC[C@]43C)C2C1 (stereo not given in full)
active: MALME-3M melanoma 9.79% | UACC-257 melanoma 1.3%
inactive: DU-145 prostate 29.1% | K-562 leukemia 21.2% | MDA-MB-231 breast 59.7% | RXF 393 renal 32.4% | SF-268 CNS 31.9% | SF-295 CNS 24.5% | SF-539 CNS 21.9% | M14 melanoma 23.3%

Cc1ccc(NC(=O)[C@]23CCC(C)(C)CC2C2=CCC4[C@@]5(C)C[C@@H](O)[C@H](O)[C@@](C)(CO)C5CC[C@@]4(C)[C@]2(C)CC3)cc1 (stereo not given in full)
inactive: DU-145 prostate 45.6% | K-562 leukemia 11.6% | MALME-3M melanoma 49.5% | SF-268 CNS 48.5% | SF-295 CNS 21.8% | SF-539 CNS 28.1% | UACC-257 melanoma 39.8% | M14 melanoma 38.3%
active: MDA-MB-231 breast -8.63% | RXF 393 renal -38.6%

N/C(=N\c1nc2ccccc2s1)NC(=O)Nc1ccc(Cl)cc1Cl
active: DU-145 prostate -74.2% | K-562 leukemia 9.51% | MALME-3M melanoma -75.2% | MDA-MB-231 breast -83.4% | RXF 393 renal -84% | SF-268 CNS -2.76% | SF-295 CNS -98.5% | SF-539 CNS -78.2% | M14 melanoma -53.6%
inactive: UACC-257 melanoma 18.8%

CC1(C)CC[C@]2(C(=O)O)CC[C@]3(C)C(=CCC4[C@@]5(C)C[C@@H](O)[C@@H]6OC(c7cccc(Br)c7)OC[C@@]6(C)C5CC[C@]43C)C2C1 (stereo not given in full)
inactive: DU-145 prostate 32.5% | K-562 leukemia 16% | MALME-3M melanoma 73.9% | MDA-MB-231 breast 71.2% | RXF 393 renal 71.3% | SF-268 CNS 47.5% | SF-295 CNS 33% | SF-539 CNS 54.6% | UACC-257 melanoma 53.1% | M14 melanoma 53.2%

Cc1cccc(-c2nc(Nc3ccc(C)c(S(N)(=O)=O)c3)c3ccccc3n2)c1
inactive: DU-145 prostate 53.2% | MALME-3M melanoma 46.6% | MDA-MB-231 breast 10.9% | RXF 393 renal 22.6% | SF-268 CNS 50.9% | UACC-257 melanoma 76.4% | M14 melanoma 31.4%
active: K-562 leukemia 7.2% | SF-295 CNS 5.63% | SF-539 CNS 9.73%

Nc1nnc(-c2c[nH]c3ncc(Br)cc23)c(-c2c[nH]c3ccc(F)cc23)n1
inactive: DU-145 prostate 44% | K-562 leukemia 23% | MALME-3M melanoma 13.7% | MDA-MB-231 breast 51.6% | RXF 393 renal 40.9% | SF-268 CNS 49% | SF-295 CNS 35.1% | SF-539 CNS 34.8% | UACC-257 melanoma 44.9% | M14 melanoma 23.4%

Cn1cc(-c2nnc(N)nc2-c2c[nH]c3ccc(F)cc23)c2cccnc21
inactive: DU-145 prostate 80.2% | K-562 leukemia 15.7% | MALME-3M melanoma 44.8% | MDA-MB-231 breast 51.6% | RXF 393 renal 65.4% | SF-268 CNS 61% | SF-295 CNS 25.6% | SF-539 CNS 47.2% | UACC-257 melanoma 72.7% | M14 melanoma 21.6%

C=C1CCC2C3(C)COC(c4cccs4)OC3CCC2(C)C1CC(Sc1ccccc1)C1=CCOC1=O (stereo not given)
inactive: DU-145 prostate 94.4% | K-562 leukemia 40.7% | MALME-3M melanoma 103% | MDA-MB-231 breast 89.3% | RXF 393 renal 107% | SF-268 CNS 96.6% | SF-295 CNS 92.5% | SF-539 CNS 95% | UACC-257 melanoma 95.6% | M14 melanoma 83.3%

Cn1cc(-c2cc(N)n3nc(-c4cn(C)c5ncccc45)cc3n2)c2cccnc21
active: K-562 leukemia 5.55% | MDA-MB-231 breast -22.4%
inactive: DU-145 prostate 83.2% | MALME-3M melanoma 97.3% | RXF 393 renal 58.8% | SF-268 CNS 92.7% | SF-295 CNS 62.6% | SF-539 CNS 84.2% | UACC-257 melanoma 100% | M14 melanoma 93.1%

COc1cc2c(c(OC)c1OC)C(=O)CC(c1cccc(NC(=O)c3cc(NC(=O)[C@@H](N)CO)ccc3C)c1)O2 (stereo not given in full)
inactive: DU-145 prostate 119% | K-562 leukemia 91.4% | MALME-3M melanoma 103% | MDA-MB-231 breast 111% | RXF 393 renal 119% | SF-268 CNS 111% | SF-295 CNS 101% | SF-539 CNS 99.7% | UACC-257 melanoma 104% | M14 melanoma 119%

CN(C)CCn1c2ccccc2c2nc3cc(C(F)(F)F)ccc3nc21
inactive: DU-145 prostate 31.4% | K-562 leukemia 19.3% | MALME-3M melanoma 25.9% | MDA-MB-231 breast 37.2% | RXF 393 renal 42.7% | SF-268 CNS 52.4% | SF-295 CNS 27.9% | SF-539 CNS 26.3% | UACC-257 melanoma 45.1% | M14 melanoma 40.7%

CN(C)c1nc(NCCNS(=O)(=O)c2ccc(C(=O)/C=C/c3ccc(C(F)(F)F)cc3)cc2)nc(Nc2ccc(F)cc2)n1
inactive: SF-268 CNS 21.6% | UACC-257 melanoma 23.7%
active: DU-145 prostate 6.99% | K-562 leukemia -1.07% | MALME-3M melanoma -2.41% | MDA-MB-231 breast -74.2% | RXF 393 renal -81.4% | SF-295 CNS -14.6% | SF-539 CNS -97.5% | M14 melanoma -48.3%

CC1(C)CC[C@]2(C(=O)Nc3ccc(Br)cc3)CC[C@]3(C)C(=CCC4[C@@]5(C)C[C@@H](O)[C@H](O)[C@@](C)(CO)C5CC[C@]43C)C2C1 (stereo not given in full)
inactive: DU-145 prostate 21.5% | MALME-3M melanoma 33.2% | SF-268 CNS 43.8% | UACC-257 melanoma 11.1% | M14 melanoma 31.9%
active: K-562 leukemia 5.08% | MDA-MB-231 breast -43.3% | RXF 393 renal -64.5% | SF-295 CNS -13.3% | SF-539 CNS -5.36%

C#CCOc1cc(N(CC)CC)ccc1C(C(=O)NC(C)(C)C)N(C(=O)C1CCc2cc(F)ccc2O1)c1ccccc1Br (stereo not given)
inactive: DU-145 prostate 74% | K-562 leukemia 31.3% | MALME-3M melanoma 77.4% | MDA-MB-231 breast 63% | RXF 393 renal 81.6% | SF-268 CNS 62.1% | SF-295 CNS 62.8% | SF-539 CNS 72.5% | UACC-257 melanoma 60% | M14 melanoma 55.5%

O=C(C1=CNC(=S)NC1c1ccc(O)cc1)c1cc2ccccc2oc1=O (stereo not given)
inactive: DU-145 prostate 110% | K-562 leukemia 90.9% | MALME-3M melanoma 108% | MDA-MB-231 breast 105% | RXF 393 renal 109% | SF-268 CNS 97.5% | SF-295 CNS 98.8% | SF-539 CNS 91.9% | UACC-257 melanoma 107% | M14 melanoma 96.4%

COc1ccc(-c2ccnc(SCc3cc4ccccc4[nH]c3=O)n2)cc1
inactive: DU-145 prostate 81.2% | K-562 leukemia 11.1% | MALME-3M melanoma 65.9% | MDA-MB-231 breast 59.1% | RXF 393 renal 40.2% | SF-268 CNS 87.7% | SF-295 CNS 50.3% | SF-539 CNS 50% | UACC-257 melanoma 79.5% | M14 melanoma 44.8%

CN(C)c1nc(NCCNS(=O)(=O)c2ccc(C3=Nc4c(N)nc(N)nc4NC(c4ccc(F)cc4)C3)cc2)nc(Nc2ccc(F)cc2)n1 (stereo not given)
active: K-562 leukemia 3.61% | SF-539 CNS -25.3%
inactive: DU-145 prostate 54.2% | MALME-3M melanoma 47.1% | MDA-MB-231 breast 20.8% | RXF 393 renal 16.5% | SF-268 CNS 31.9% | SF-295 CNS 57.3% | UACC-257 melanoma 59.3% | M14 melanoma 28%

COc1cc(-c2nc3ccc(C)cc3[nH]2)ccc1OCc1nnc(-c2ccc(Br)cc2)o1
active: K-562 leukemia 3.01% | SF-295 CNS -54.1% | SF-539 CNS -82.7% | UACC-257 melanoma -15.4%
inactive: DU-145 prostate 58.3% | MALME-3M melanoma 45% | MDA-MB-231 breast 12.9% | RXF 393 renal 25.2% | SF-268 CNS 54.8% | M14 melanoma 31.2%
